Measured values as given in the supplement of paper PMC10849652.
Of roughly 7,900 targets only a part is listed; those with a hit were picked by preference. About 0.6% of all pairs of compound and target were hits. A number with no mark means an inactive call.

compound: Cc1sc2c(c1C)C(c1ccc(Cl)cc1)=N[C@@H](CC(=O)OC(C)(C)C)c1nnc(C)n1-2; test: log2 fold change, soluble protein after heating vs DMSO (PISA); higher = thermal stabilisation; K562 cells, 10 uM, 30 min; active = over 0.2 and 3.5 SD of the protein, either way, in both replicates (recomputed)
How it was run: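 K562 cells (2×10^6 cells/mL) were treated with 10 μM compound for 30 min, and aliquots were heated for 3 min over 48°C-58°C. Pooled aliquots were extracted in PBS with 0.5% NP-40 at 4°C, and the supernatant after 21,000xg for 90 min was measured by TMTpro 16plex LC-MS/MS with channel sums equalised. Reported thermal stability, relative to control samples and from duplicates, is a log2 fold change.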

UniProt A0PJW6, sequence (A0PJW6 whole entry, looked up): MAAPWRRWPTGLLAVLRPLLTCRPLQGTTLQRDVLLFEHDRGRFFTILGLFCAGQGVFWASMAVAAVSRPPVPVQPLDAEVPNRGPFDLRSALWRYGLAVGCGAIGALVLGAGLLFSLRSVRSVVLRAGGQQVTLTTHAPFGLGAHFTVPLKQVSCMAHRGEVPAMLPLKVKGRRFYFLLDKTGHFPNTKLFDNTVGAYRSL
UniProt Q9BVJ6, sequence (Q9BVJ6 whole entry, looked up): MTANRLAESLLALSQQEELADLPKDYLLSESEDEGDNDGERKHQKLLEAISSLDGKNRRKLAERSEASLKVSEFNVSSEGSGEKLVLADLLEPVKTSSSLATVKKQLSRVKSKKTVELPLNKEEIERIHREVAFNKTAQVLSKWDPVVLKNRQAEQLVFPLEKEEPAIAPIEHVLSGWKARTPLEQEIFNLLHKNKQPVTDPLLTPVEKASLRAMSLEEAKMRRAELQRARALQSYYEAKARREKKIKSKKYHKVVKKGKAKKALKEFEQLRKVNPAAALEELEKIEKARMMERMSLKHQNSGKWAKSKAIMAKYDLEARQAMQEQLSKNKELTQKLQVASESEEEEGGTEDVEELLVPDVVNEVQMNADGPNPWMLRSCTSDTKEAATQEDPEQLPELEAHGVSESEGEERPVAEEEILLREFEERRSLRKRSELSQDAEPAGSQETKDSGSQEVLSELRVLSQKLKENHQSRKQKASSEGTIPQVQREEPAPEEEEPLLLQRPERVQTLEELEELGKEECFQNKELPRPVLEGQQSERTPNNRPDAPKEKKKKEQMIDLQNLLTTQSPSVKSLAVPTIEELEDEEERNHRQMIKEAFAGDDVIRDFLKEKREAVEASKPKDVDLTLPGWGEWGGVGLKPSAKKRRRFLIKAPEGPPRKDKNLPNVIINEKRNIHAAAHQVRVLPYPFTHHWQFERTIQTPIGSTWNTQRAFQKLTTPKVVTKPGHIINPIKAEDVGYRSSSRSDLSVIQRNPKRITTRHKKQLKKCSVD
UniProt Q93008, sequence (Q93008 whole entry, looked up): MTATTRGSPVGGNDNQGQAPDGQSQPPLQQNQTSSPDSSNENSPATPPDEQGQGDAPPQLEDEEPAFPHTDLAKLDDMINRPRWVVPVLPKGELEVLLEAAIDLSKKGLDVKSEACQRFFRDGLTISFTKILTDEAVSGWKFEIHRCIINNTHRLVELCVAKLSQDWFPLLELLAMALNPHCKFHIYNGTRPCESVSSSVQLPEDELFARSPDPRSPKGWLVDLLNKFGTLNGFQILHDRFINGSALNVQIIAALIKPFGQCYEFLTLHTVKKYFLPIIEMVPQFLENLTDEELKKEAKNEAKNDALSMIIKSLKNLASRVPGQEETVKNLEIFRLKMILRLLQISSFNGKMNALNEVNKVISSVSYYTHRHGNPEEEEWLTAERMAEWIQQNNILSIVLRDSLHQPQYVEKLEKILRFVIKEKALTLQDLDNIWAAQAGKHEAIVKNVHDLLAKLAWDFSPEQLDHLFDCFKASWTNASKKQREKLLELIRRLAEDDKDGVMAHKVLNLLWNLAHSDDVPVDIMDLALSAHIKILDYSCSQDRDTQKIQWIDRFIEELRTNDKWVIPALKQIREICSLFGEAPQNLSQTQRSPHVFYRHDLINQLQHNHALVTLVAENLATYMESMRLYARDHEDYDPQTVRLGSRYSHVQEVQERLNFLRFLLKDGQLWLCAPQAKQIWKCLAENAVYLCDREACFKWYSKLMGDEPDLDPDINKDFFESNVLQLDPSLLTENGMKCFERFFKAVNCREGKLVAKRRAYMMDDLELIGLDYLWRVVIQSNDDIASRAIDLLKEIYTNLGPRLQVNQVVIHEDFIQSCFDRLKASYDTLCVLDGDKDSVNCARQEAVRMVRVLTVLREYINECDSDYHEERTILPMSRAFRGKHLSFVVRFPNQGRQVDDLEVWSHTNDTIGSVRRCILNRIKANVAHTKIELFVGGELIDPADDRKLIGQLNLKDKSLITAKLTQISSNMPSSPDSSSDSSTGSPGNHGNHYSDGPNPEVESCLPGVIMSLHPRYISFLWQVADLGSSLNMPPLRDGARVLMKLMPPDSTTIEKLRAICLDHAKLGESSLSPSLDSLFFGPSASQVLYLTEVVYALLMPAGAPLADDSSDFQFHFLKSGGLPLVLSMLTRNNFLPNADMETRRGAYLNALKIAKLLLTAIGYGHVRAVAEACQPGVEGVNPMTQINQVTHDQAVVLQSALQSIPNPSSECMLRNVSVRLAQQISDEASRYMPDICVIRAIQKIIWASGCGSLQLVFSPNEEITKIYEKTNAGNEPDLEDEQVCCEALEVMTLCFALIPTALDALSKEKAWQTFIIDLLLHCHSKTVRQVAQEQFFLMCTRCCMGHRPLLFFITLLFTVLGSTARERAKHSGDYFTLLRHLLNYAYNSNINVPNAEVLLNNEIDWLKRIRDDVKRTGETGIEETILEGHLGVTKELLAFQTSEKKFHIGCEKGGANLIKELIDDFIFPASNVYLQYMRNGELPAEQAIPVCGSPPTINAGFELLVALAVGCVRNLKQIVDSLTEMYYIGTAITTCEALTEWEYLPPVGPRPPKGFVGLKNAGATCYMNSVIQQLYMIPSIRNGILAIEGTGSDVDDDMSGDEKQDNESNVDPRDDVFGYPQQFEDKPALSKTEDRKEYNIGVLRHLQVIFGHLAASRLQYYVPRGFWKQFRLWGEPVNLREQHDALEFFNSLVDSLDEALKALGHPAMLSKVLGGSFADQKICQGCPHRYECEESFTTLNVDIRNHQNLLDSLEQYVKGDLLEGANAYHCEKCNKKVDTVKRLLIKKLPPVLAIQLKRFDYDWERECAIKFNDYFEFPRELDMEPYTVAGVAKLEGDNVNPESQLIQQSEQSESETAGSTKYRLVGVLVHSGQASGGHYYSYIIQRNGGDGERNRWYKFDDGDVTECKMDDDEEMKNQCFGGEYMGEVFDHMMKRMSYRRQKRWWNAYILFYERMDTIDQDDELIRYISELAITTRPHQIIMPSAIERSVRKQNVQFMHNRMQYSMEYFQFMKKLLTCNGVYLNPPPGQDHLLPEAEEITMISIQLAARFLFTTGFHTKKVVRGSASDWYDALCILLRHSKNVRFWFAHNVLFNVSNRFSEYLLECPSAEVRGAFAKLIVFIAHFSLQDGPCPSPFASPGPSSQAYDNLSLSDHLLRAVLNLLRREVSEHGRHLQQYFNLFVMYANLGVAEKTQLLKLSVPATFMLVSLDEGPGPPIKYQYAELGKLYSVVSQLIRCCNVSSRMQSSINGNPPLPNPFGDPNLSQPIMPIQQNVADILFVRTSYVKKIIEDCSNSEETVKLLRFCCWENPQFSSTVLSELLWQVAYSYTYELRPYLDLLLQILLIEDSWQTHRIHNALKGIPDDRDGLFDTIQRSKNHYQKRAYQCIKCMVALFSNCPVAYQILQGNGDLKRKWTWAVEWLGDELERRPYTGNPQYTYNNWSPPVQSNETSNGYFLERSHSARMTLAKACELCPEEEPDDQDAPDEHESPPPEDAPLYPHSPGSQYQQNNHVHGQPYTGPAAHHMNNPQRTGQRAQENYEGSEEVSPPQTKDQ
UniProt Q8IWA0, sequence (Q8IWA0 whole entry, looked up): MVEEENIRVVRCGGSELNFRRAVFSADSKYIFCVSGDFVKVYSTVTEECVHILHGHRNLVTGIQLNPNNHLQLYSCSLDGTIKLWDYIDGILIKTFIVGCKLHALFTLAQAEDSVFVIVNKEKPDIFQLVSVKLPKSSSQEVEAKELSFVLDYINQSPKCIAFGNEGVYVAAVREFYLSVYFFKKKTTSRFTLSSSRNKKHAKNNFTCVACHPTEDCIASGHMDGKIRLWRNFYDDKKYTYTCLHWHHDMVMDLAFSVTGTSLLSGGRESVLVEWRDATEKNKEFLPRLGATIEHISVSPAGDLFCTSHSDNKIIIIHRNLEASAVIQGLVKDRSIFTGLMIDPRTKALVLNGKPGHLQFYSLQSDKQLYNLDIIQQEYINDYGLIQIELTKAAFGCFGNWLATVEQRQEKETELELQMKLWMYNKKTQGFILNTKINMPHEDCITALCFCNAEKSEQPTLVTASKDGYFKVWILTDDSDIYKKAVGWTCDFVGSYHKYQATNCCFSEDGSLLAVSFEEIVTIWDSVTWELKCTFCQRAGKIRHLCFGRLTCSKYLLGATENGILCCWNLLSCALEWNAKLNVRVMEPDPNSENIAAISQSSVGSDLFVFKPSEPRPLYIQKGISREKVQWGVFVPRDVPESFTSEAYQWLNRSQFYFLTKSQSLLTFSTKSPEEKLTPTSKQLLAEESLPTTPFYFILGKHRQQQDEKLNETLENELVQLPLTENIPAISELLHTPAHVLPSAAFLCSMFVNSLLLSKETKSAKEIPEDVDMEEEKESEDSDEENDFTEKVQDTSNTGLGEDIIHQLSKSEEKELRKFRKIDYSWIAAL
UniProt Q9NQH7, sequence (Q9NQH7 whole entry, looked up): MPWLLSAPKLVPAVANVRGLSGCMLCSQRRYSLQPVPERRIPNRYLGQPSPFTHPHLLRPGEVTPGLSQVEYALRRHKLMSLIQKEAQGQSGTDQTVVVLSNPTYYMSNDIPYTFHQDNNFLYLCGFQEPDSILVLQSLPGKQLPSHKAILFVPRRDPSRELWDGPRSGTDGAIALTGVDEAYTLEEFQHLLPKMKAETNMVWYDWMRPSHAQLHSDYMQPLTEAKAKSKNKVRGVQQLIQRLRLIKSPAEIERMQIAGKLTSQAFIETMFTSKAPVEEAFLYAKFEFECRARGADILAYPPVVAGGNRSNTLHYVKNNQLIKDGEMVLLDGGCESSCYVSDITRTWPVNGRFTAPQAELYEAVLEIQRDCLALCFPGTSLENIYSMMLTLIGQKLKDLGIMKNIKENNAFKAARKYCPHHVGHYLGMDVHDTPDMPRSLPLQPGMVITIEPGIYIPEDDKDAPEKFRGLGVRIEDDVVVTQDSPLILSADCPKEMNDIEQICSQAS
UniProt P02585, sequence (P02585 whole entry, looked up): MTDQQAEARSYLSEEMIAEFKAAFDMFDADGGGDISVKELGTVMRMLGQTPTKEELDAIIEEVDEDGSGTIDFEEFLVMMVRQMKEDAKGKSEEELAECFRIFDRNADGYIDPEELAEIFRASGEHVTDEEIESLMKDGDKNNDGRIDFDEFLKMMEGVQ

| Target | log2 fold change |
| --- | --- |
| VPS51 (UniProt Q9UID3) | -0.048 |
| VPS11 (UniProt Q9H270) | -0.001 |
| VPS41 (UniProt P49754) | -0.017 |
| UBIAD1 (UniProt Q9Y5Z9) | -0.074 |
| WDR41 (UniProt Q9HAD4) | -0.03 |
| WDR46 (UniProt O15213) | 0.246 |
| UBE4A isoform 2 (UniProt Q14139) | 0.013 |
| WASH2P (UniProt Q6VEQ5) | 0.041 |
| TPP1 (UniProt O14773) | 0.036 |
| USP9X (UniProt Q93008) | 0.012 |
| XPO6 (UniProt Q96QU8) | 0.015 |
| WDR61 (UniProt Q9GZS3) | 0.032 |
| WDHD1 (UniProt O75717) | 0.002 |
| TMEM164 (UniProt Q5U3C3) | -0.22 |
| UTP14A (UniProt Q9BVJ6) | 0.124 |
| TRAPPC2L (UniProt Q9UL33) | -0.063 |
| UBXN10 (UniProt Q96LJ8) | 0.018 |
| UBE2D1 (UniProt P51668) | -0.081 |

| Target | log2 fold change |
| --- | --- |
| TUT4 (UniProt Q5TAX3) | -0.052 |
| USP3 (UniProt Q9Y6I4) | -0.061 |
| TNNC2 (UniProt P02585) | -0.624 |
| UBE2S (UniProt Q16763) | 0 |
| VRK2 (UniProt Q86Y07) | 0.005 |
| TRIM28 (UniProt Q13263) | -0.012 |
| XPNPEP3 (UniProt Q9NQH7) | -0.009 |
| WDR75 (UniProt Q8IWA0) | 0.304 |
| UFM1 isoform 2 (UniProt P61960) | -0.069 |
| TXNRD1 (UniProt Q16881) | -0.031 |
| TUBA4A (UniProt P68366) | -0.01 |
| TMEM223 (UniProt A0PJW6) | 0.03 |
| VTI1A (UniProt Q96AJ9) | -0.023 |
| VPS33A (UniProt Q96AX1) | 0.059 |
| WARS2 (UniProt Q9UGM6) | -0.002 |
| TTI2 (UniProt Q6NXR4) | 0.028 |
| TNFRSF10A (UniProt O00220) | 0.024 |
| WASHC2A (UniProt Q641Q2) | 0.069 |
